Screen size: about 5,500 compounds; about 2,000 (36%) were called active. Roughly 18% stayed inconclusive and do not appear here. Rule as the data show it: active = normalized growth mostly below about 0.91 (no sharp cut-off); inconclusive = no clear call, values can overlap the other calls; inactive = mostly above about 0.92. The list shows a part of the results.
Test: chemical genetic growth profiling, strain panel (AID 1159580);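 also: tested at 20 µM; growth read once vehicle control cultures reached saturation at 30 °C; 1 = growth at the plate median or of vehicle wells; lower values mean less growth of the strain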
Details: growth OD
[1] = S. cerevisiae deletion strains, locus YAL013W, strain DEP1, stronger effect = lower value
[2] = S. cerevisiae deletion strains, locus YBR229C, strain ROT2, stronger effect = lower value
[3] = S. cerevisiae deletion strains, locus YDL101C, strain DUN1, stronger effect = lower value
[4] = S. cerevisiae deletion strains, locus YDR150W, strain NUM1, stronger effect = lower value
[5] = S. cerevisiae deletion strains, locus YEL061C, strain CIN8, stronger effect = lower value
[6] = S. cerevisiae deletion strains, locus YGR078C, strain PAC10, stronger effect = lower value
[7] = S. cerevisiae deletion strains, locus YHR030C, strain SLT2, stronger effect = lower value
[8] = S. cerevisiae deletion strains, locus YHR087W, strain rtc3, stronger effect = lower value
[9] = S. cerevisiae deletion strains, locus YJL187C, strain SWE1, stronger effect = lower value
[10] = S. cerevisiae deletion strains, locus YJR043C, strain POL32, stronger effect = lower value
[11] = S. cerevisiae deletion strains, locus YJR075W, strain HOC1, stronger effect = lower value
[12] = S. cerevisiae deletion strains, locus YLR039C, strain RIC1, stronger effect = lower value
[13] = S. cerevisiae deletion strains, locus YLR058C, strain SHM2 (second series), stronger effect = lower value
[14] = S. cerevisiae deletion strains, locus YLR085C, strain ARP6, stronger effect = lower value
[15] = S. cerevisiae deletion strains, locus YLR262C, strain YPT6, stronger effect = lower value
[16] = S. cerevisiae deletion strains, locus YML094W, strain GIM5, stronger effect = lower value
[17] = S. cerevisiae deletion strains, locus YMR219W, strain ESC1, stronger effect = lower value
[18] = S. cerevisiae deletion strains, locus YMR263W, strain SAP30, stronger effect = lower value
[19] = S. cerevisiae deletion strains, locus YNL153C, strain GIM3, stronger effect = lower value
[20] = S. cerevisiae deletion strains, locus YNL298W, strain CLA4 (second series), stronger effect = lower value
[21] = S. cerevisiae deletion strains, locus YNL322C, strain KRE1, stronger effect = lower value
[22] = S. cerevisiae deletion strains, locus YNR030W, strain Alg12, stronger effect = lower value
[23] = S. cerevisiae deletion strains, locus YOL006C, strain TOP1, stronger effect = lower value
[24] = S. cerevisiae deletion strains, locus YPL055C, strain LGE1, stronger effect = lower value
[25] = S. cerevisiae deletion strains, locus YPL241C, strain CIN2, stronger effect = lower value
[26] = S. cerevisiae deletion strains, locus YPR135W, strain CTF4, stronger effect = lower value

Measured: normalized growth

CC(C)(C)c1cc(-c2csc(-c3ccc(Cl)cc3)n2)cc(C(C)(C)C)c1O
active: [14] 1.22 [resistant]
inactive: [1] 1 | [2] 1.02 | S. cerevisiae deletion strains, locus YCL061C, strain MRC1, stronger effect = lower value 1.01 | [3] 1.02 | S. cerevisiae deletion strains, locus YDL134C, strain PPH21, stronger effect = lower value 1.02 | [4] 0.943 | [5] 1.03 | [6] 1.01 | [7] 1.09 | [8] 1.01 | [9] 1.02 | [10] 1.01 | [11] 1.03 | [12] 1.09 | [13] 1.02 | [15] 1.05 | [16] 1.03 | [17] 1.01 | [18] 0.96 | [19] 1 | [20] 1.04 | [21] 1.01 | [22] 1.03 | [23] 1.18 | [24] 0.911 | [25] 1.01 | [26] 1.07 | S. cerevisiae strains, strain wild type, stronger effect = lower value 1.02

Cc1ccc(-c2csc(-c3ccc(Cl)cc3)n2)c(C)c1
inactive: [1] 0.979 | [2] 0.978 | [3] 0.968 | [4] 0.987 | [5] 0.914 | [6] 0.989 | [8] 0.956 | [9] 0.994 | [10] 0.994 | [11] 1.01 | [12] 0.926 | [13] 0.988 | [15] 0.952 | [16] 0.9 | [17] 0.998 | [18] 1.01 | [19] 1.01 | [20] 0.908 | [21] 0.987 | [22] 0.949 | [24] 0.968 | [25] 1.1 | [26] 0.772
active: [7] 0.611 | [14] 0.753 | [23] 0.686

Cc1ccc2nc(-c3ccc(Cl)cc3)cn2c1
inactive: S. cerevisiae deletion strains, locus YAR019C, strain CDC15, stronger effect = lower value 0.961 | S. cerevisiae deletion strains, locus YBL105C, strain PKC1, stronger effect = lower value 0.97 | S. cerevisiae deletion strains, locus YBR135W, strain CKS1, stronger effect = lower value 0.968 | S. cerevisiae deletion strains, locus YBR136W, strain MEC1, stronger effect = lower value 0.968 | S. cerevisiae deletion strains, locus YBR160W, strain CDC28, stronger effect = lower value 0.954 | S. cerevisiae deletion strains, locus YDL017W, strain CDC7, stronger effect = lower value 0.964 | S. cerevisiae deletion strains, locus YDL028C, strain MPS1, stronger effect = lower value 0.974 | [3] 0.969 | S. cerevisiae deletion strains, locus YDL108W, strain KIN28, stronger effect = lower value 0.971 | S. cerevisiae deletion strains, locus YDL132W, strain cdc53, stronger effect = lower value 0.962 | S. cerevisiae deletion strains, locus YDL214C, strain PRR2, stronger effect = lower value 0.95 | S. cerevisiae deletion strains, locus YDR052C, strain DBF4, stronger effect = lower value 0.972 | S. cerevisiae deletion strains, locus YDR054C, strain cdc34, stronger effect = lower value 0.949 | S. cerevisiae deletion strains, locus YDR226W, strain ADK1, stronger effect = lower value 0.959 | S. cerevisiae deletion strains, locus YDR477W, strain SNF1, stronger effect = lower value 0.933 | S. cerevisiae deletion strains, locus YER123W, strain YCK3, stronger effect = lower value 0.89 | S. cerevisiae deletion strains, locus YER133W, strain GLC7, stronger effect = lower value 0.923 | S. cerevisiae deletion strains, locus YFL009W, strain cdc4, stronger effect = lower value 0.967 | S. cerevisiae deletion strains, locus YFL029C, strain CAK1, stronger effect = lower value 0.956 | S. cerevisiae deletion strains, locus YFR003C, strain YPI1, stronger effect = lower value 0.97 | S. cerevisiae deletion strains, locus YFR019W, strain FAB1, stronger effect = lower value 0.944 | S. cerevisiae deletion strains, locus YFR028C, strain CDC14, stronger effect = lower value 0.958 | S. cerevisiae deletion strains, locus YGR040W, strain KSS1, stronger effect = lower value 0.911 | S. cerevisiae deletion strains, locus YGR052W, strain FMP48, stronger effect = lower value 0.974 | S. cerevisiae deletion strains, locus YGR092W, strain DBF2, stronger effect = lower value 0.903 | [7] 0.889 | S. cerevisiae deletion strains, locus YHR079C, strain IRE1, stronger effect = lower value 0.936 | S. cerevisiae deletion strains, locus YHR082C, strain KSP1, stronger effect = lower value 1 | S. cerevisiae deletion strains, locus YHR205W, strain SCH9, stronger effect = lower value 0.966 | S. cerevisiae deletion strains, locus YIL147C, strain SLN1, stronger effect = lower value 0.975 | S. cerevisiae deletion strains, locus YJL095W, strain BCK1, stronger effect = lower value 0.948 | S. cerevisiae deletion strains, locus YJL128C, strain PBS2, stronger effect = lower value 0.966 | S. cerevisiae deletion strains, locus YJL157C, strain FAR1, stronger effect = lower value 0.92 | S. cerevisiae deletion strains, locus YJR016C, strain ILV3, stronger effect = lower value 0.97 | S. cerevisiae deletion strains, locus YJR066W, strain TOR1 (second series), stronger effect = lower value 0.937 | S. cerevisiae deletion strains, locus YJR066W, strain TOR1, stronger effect = lower value 0.953 | S. cerevisiae deletion strains, locus YKL048C, strain ELM1, stronger effect = lower value 0.956 | S. cerevisiae deletion strains, locus YKL067W, strain YNK1, stronger effect = lower value 0.936 | S. cerevisiae deletion strains, locus YKL101W, strain HSL1, stronger effect = lower value 0.953 | S. cerevisiae deletion strains, locus YKL193C, strain SDS22, stronger effect = lower value 0.961 | S. cerevisiae deletion strains, locus YKL203C, strain TOR2, stronger effect = lower value 0.97 | S. cerevisiae deletion strains, locus YLR113W, strain HOG1, stronger effect = lower value 0.906 | S. cerevisiae deletion strains, locus YLR133W, strain CKI1, stronger effect = lower value 0.953 | S. cerevisiae deletion strains, locus YLR403W, strain SFP1, stronger effect = lower value 0.93 | S. cerevisiae deletion strains, locus YML070W, strain DAK1, stronger effect = lower value 0.91 | S. cerevisiae deletion strains, locus YMR001C, strain CDC5, stronger effect = lower value 0.965 | S. cerevisiae deletion strains, locus YMR205C, strain PFK2 (second series), stronger effect = lower value 0.952 | S. cerevisiae deletion strains, locus YMR277W, strain FCP1, stronger effect = lower value 0.961 | S. cerevisiae deletion strains, locus YNL006W, strain LST8, stronger effect = lower value 0.962 | S. cerevisiae deletion strains, locus YNL020C, strain ARK1, stronger effect = lower value 0.946 | S. cerevisiae deletion strains, locus YNL161W, strain CBK1, stronger effect = lower value 0.961 | S. cerevisiae deletion strains, locus YNL183C, strain NPR1, stronger effect = lower value 0.928 | S. cerevisiae deletion strains, locus YNL207W, strain RIO2, stronger effect = lower value 0.97 | S. cerevisiae deletion strains, locus YNL222W, strain SSU72, stronger effect = lower value 0.958 | S. cerevisiae deletion strains, locus YNL307C, strain MCK1 (second series), stronger effect = lower value 0.907 | S. cerevisiae deletion strains, locus YOL078W, strain AVO1, stronger effect = lower value 0.97 | S. cerevisiae deletion strains, locus YOL136C, strain PFK27, stronger effect = lower value 0.921 | S. cerevisiae deletion strains, locus YOR061W, strain CKA2, stronger effect = lower value 0.948 | S. cerevisiae deletion strains, locus YOR119C, strain RIO1, stronger effect = lower value 0.982 | S. cerevisiae deletion strains, locus YOR231W, strain MKK1, stronger effect = lower value 0.884 | S. cerevisiae deletion strains, locus YOR329C, strain SCD5, stronger effect = lower value 0.969 | S. cerevisiae deletion strains, locus YPL031C, strain PHO85, stronger effect = lower value 0.949 | S. cerevisiae deletion strains, locus YPL153C, strain RAD53, stronger effect = lower value 0.899 | S. cerevisiae deletion strains, locus YPL204W, strain HRR25, stronger effect = lower value 0.9 | S. cerevisiae deletion strains, locus YPL209C, strain IPL1, stronger effect = lower value 0.959 | S. cerevisiae deletion strains, locus YPL256C, strain CLN2, stronger effect = lower value 0.909 | S. cerevisiae deletion strains, locus YPR025C, strain CCL1, stronger effect = lower value 0.969 | S. cerevisiae deletion strains, locus YPR106W, strain ISR1, stronger effect = lower value 0.964 | S. cerevisiae deletion strains, locus YPR111W, strain DBF20, stronger effect = lower value 0.96 | S. cerevisiae deletion strains, strain NNK1, stronger effect = lower value 0.986 | S. cerevisiae deletion strains, strain TSCII, stronger effect = lower value 0.959

— PubChem BioAssay AID1159580 (chemical genetic matrix, 2015)
